Most compounds without a hit are left out; they make up all but 2.7% or so of the library.
Peg3 prom inh: inhibitors of Peg3 promoter. HeLa PEG-Prom luciferase reporter, luminescence, overnight. inhibition, % at 20 µM. 1.7% of 360,000 active. AID 588405;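 active = inhibition of at least 50% at 20 µM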
Shn3 3UTR inh: inhibitors of Schnurri-3 3'UTR reporter in osteoblasts; Clone20 osteoblast Shn3 3'UTR firefly luciferase, 24 h; AID 588674; 0.52% of 360,000 active; inhibition, % at 12.5 µM;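 active = mean inhibition of at least 75% with every replicate also reaching 75%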;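 note: 0% = median of neutral control wells and 100% = pilot-screen positive control compound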
CF NFkB block: cystic fibrosis NF-kB activation inhibition. KKLEB NF-kB-GFP reporter, PAF-induced, GFP fluorescence overnight. inhibition, % at 5 µM. 0.86% of 360,000 active. AID 588850;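 active = at least 50% inhibition at 5 µM, scaled per plate between neutral and stimulator controls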;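 note: PAF is a Pseudomonas aeruginosa culture filtrate used as stimulus; plate controls were PAF-stimulated DMSO wells for no effect and unstimulated DMSO wells for full effect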
HIF-2a inh: HIF-2a inhibition | 786-0 RCC cells HIF-2a reporter, luciferase luminescence, overnight | inhibition, % at 18.8 µM | 0.72% of 360,000 active | AID 624352;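 active = inhibition of the luminescence signal of 40% or more relative to plate controls, in a single-dose primary screen at 18.75 µM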
TRPM1 prom inh: inhibitors of MITF-driven TRPM1 promoter in melanoma cells; SK-MEL-5 TRPM1 promoter luciferase, 24 h; inhibition, % at 12.5 µM; 0.83% of 330,000 active;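 active = mean inhibition across replicates of 60% or more, whatever share of single replicates reaches that level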
KKLEB cytotox: counter-screen for CF NF-kB inhibitors: cytotoxicity. activity change (cytotoxicity), % at 5 µM. 0.36% of 360,000 active. KKLEB CF airway cells viability, ATPlite luminescence, overnight; active compounds read low; cells stimulated with P. aeruginosa culture filtrate;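 active = corrected activity change at or below -50% at 5 µM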
* = called active by the depositor; x = no result given.

SMILES | Peg3 prom inh | Shn3 3UTR inh | CF NFkB block | HIF-2a inh | TRPM1 prom inh | KKLEB cytotox
CCC1CCc2sc(C(=O)N(C)CC(=O)Nc3ccc(N4CCOCC4)cc3)cc2C1 (configuration not stated) | -6 | -11 | 0 | -16 | 4 | -5
Cc1cc(-n2c(C)cc(C(=O)CSc3nnnn3-c3ccc(Cl)cc3)c2C)no1 | 7 | 11 | 51* | -9 | 14 | -68*
CC1=C(C)/C(=N\OS(=O)(=O)c2ccc(C)cc2)C=CC1=O | 106* | 95* | 72* | 88* | 48 | -36
O=C(/C=C/c1ccc(Cl)c([N+](=O)[O-])c1)Nc1cccc(NC(=O)c2ccco2)c1 | 114* | 10 | 6 | -149 | -10 | 6
Cc1cc(C)c(NC(=O)CN(C)CC(=O)Nc2cccc(S(=O)(=O)N(C)c3ccccc3)c2)c(C)c1 | 58* | 26 | 11 | 3 | 11 | -3
COc1ccc2c(CC(=O)Nc3ccc4nc(N5CCOCC5)sc4c3)coc2c1 | -32 | 8 | -7 | -74 | x | 7
COc1ccc(C)cc1Nc1n[n+](-c2ccccc2)c(-c2cc(OC)c(OC)cc2Br)s1 | -4 | 10 | 9 | 9 | 10 | 6
CC(=O)Nc1ccc(NC(=O)c2cccc3c2-c2ccccc2C3=O)cc1 | 7 | 7 | -22 | 18 | 11 | -9
CCn1c(SCC(=O)Nc2ccc(C(C)=O)cc2)nc2c([nH]c3ccccc32)c1=O | 18 | 45 | -3 | -18 | 22 | -6
CS(=O)(=O)c1ccc(Nc2nc(C(N)COCc3ccccc3)cs2)cc1 (configuration not stated) | 10 | -3 | -16 | 9 | x | -23
O=c1c2ccccc2sn1-c1ccccc1 | 65* | 16 | 1 | -69 | -5 | -13
Nc1ccc2c(c1)C(=O)c1ccccc1C2=O | -363 | -133 | -62 | -228 | -108 | 16
COc1ccccc1CNC(=O)CN(C)S(=O)(=O)c1ccc(Br)s1 | -1 | -6 | 9 | 6 | 12 | -5
COc1cc(CNC(C)(C)CO)cc(Br)c1OCc1ccc(Cl)cc1Cl | 90* | -5 | 39 | 1 | -14 | -42
O=C(CCc1ccccc1)Nc1cc2c3c(c1)CC(=O)N3CCC2 | -18 | 8 | 0 | -9 | 5 | 4
COc1ccc(C(CCN2CCOCC2)c2c(OC)cc(OC)c3c(-c4ccccc4)cc(=O)oc23)cc1 (configuration not stated) | 15 | 22 | 22 | -13 | 13 | -12
O=S(=O)(Nc1ccc(C(O)(C(F)(F)F)C(F)(F)F)cc1)c1ccc(Cl)c2nonc12 | 98* | -10 | 45 | 15 | x | -27
COCCN(CCOC)S(=O)(=O)c1ccc(NC(=O)c2cnccn2)cc1 | 9 | -10 | -2 | 19 | -16 | 6
Cc1c(CCC(=O)N[C@@H](C)C(=O)O)c(=O)oc2cc3oc4c(c3cc12)CCCC4 | -74 | 36 | -1 | 76* | x | -2
CCC(=O)NC(c1ccco1)c1cc(Br)c2cccnc2c1O (configuration not stated) | 50 | 38 | -8 | 17 | x | 19
COc1ccc(C=C2CS(=O)(=O)CC(=Cc3ccc(OC)cc3)C2=O)cc1 | 97* | 71 | 92* | 86* | x | -18
Cc1ccc2c(C)c(C(=O)N(C)Cc3nccn3C)oc2c1C | 6 | 19 | -2 | -11 | 13 | -17
COc1cc(-c2cc(NC=O)c3ncc(-c4ccc(C(C)=O)cc4)n3c2)cc(OC)c1OC | 57* | 19 | 16 | 27 | x | -18
CC(C)Oc1ccc(C(=O)NC2CCCCC2)cc1 | -194 | -54 | 7 | -176 | -70 | 2
CC1CCCCC1NC(=O)CCN1C(=O)C2C3C=CC(C3)C2C1=O (configuration not stated) | -7 | -6 | -1 | 4 | 0 | 5
SMILES | Peg3 prom inh | Shn3 3UTR inh | CF NFkB block | HIF-2a inh | TRPM1 prom inh | KKLEB cytotox
N#C/C(=C\c1ccc(N2CCOCC2)o1)c1ccccc1 | -313 | 92* | -40 | -260 | -89 | 14
COc1ccc(CNC(=O)c2c(N)n(CCCN3CCOCC3)c3nc4ccccc4nc23)cc1 | 70* | -12 | -20 | -12 | -3 | -6
COc1ccc(C2c3ccc4ccccc4c3Oc3ncn(CCO)c(=N)c32)cc1 (configuration not stated) | 103* | 30 | 9 | 8 | 78* | -16
O=C(/C=C/c1ccccc1)c1ccc2c3c(cccc13)CC2 | 60* | -25 | -14 | -320 | -36 | -18
Cc1ccc(NC(=S)N(CCCN2CCCC2)Cc2cccn2Cc2ccc(Cl)cc2)cc1Cl | 98* | 61 | 16 | -14 | -3 | -19
CC(C)N(C(=O)[C@H]1CC(CC(=O)NCCC2=CCCCC2)C(=O)N2CCc3c([nH]c4ccccc34)[C@]12C)C(C)C (some centres not stated) | 18 | 31 | 4 | 10 | 23 | -2
O=Cc1ccc(N2CCCC2)c([N+](=O)[O-])c1 | 12 | -5 | -2 | -17 | 5 | -2
CCc1ccc2c(COC(=O)C3CC(=O)N(CCc4ccccc4)C3)cc(=O)oc2c1 (configuration not stated) | -11 | -11 | 31 | 2 | 0 | -14
CCCCOCCCNc1ncnc2c1[nH]c1ccccc12 | 11 | 83* | -2 | 7 | 11 | -3
COc1ccc(/C=C2\SC(=S)N(CCCC(=O)N3CCOCC3)C2=O)cc1 | -15 | 8 | 0 | 68* | 26 | -6
O=C(CCCN1C(=O)/C(=C/c2ccccc2Cl)SC1=S)NNC(=O)c1ccccc1 | 34 | 10 | 14 | 90* | 8 | -8
COc1ccccc1C(=O)/C=C/c1ccc(N2CCCCC2)c([N+](=O)[O-])c1 | 105* | -15 | -2 | 44* | 5 | -34
COc1ccc([N+](=O)[O-])cc1Nc1c2ccccc2nc2ccccc12 | 58* | 35 | 2 | 15 | 32 | -35
CC(=NNC(=S)N1CCC1)c1ccccn1 | 50 | 92* | 36 | 2 | 69* | -14
COc1ccc(-c2nnc(SCC(=O)c3ccc(C)o3)o2)cc1 | -17 | -19 | -12 | -32 | 18 | 19
CS(=O)(=O)c1ccc(-c2sc3cc4c(cc3c2C(=O)NN2CCOCC2)OCO4)cc1 | 6 | -17 | -13 | 1 | -3 | -1

Screens as filed in PubChem.
